Screens (PubChem)
Many of the other results were omitted from the sample, so hits are more common in it than they were.
BLM helicase inh – blocks DNA unwinding by human BLM helicase; P54132; AID 2528; recombinant BLM DNA unwinding, fluorescence dequenching; Potency, µM (doses to about 56.1 µM), hits mostly inhibitors; 0.2% of 350,000 active; also: nearly all actives have a fitted effect of over 35% in size
L3MBTL1 inh – inhibitors of human L3MBTL1; Q9Y468; AlphaScreen L3MBTL1–H3K9me1 peptide binding; Potency, µM (doses to about 57.1 µM), usual class: inhibitors; 0.66% of 230,000 active; AID 485360; also: nearly all actives have a fitted effect of over 60% in size
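Displacement of a biotinylated histone H3(1-15) peptide monomethylated at Lys9 (75 nM) from L3MBTL1 (50 nM) was measured by AlphaScreen after a 30 min room-temperature compound incubation; cefsulodin titration served as intraplate control.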
APE1 inh – APE1 (human) endonuclease inhibition; Potency, µM (series often up to 65.8 µM), hits mostly inhibitors; recombinant APE1, TAMRA/BHQ-2 abasic DNA cleavage fluorescence; 0.35% of 350,000 active; AID 2517; P27695; also: nearly all actives have a fitted effect of over 55% in size
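Substrate: short duplex with […] THF abasic site, 5'-TAMRA and 3'-BHQ-2, 50 nM final. APE1 at 0.75 nM, preincubated 15 min RT with compound. Fluorescence increase from first to third read measured activity.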
TDP1 block – TDP1 (human) enzyme inhibition; Q9NUW8; Potency, µM (doses to about 130 µM), hits mostly inhibitors; 0.28% of 350,000 active; recombinant TDP1, AlphaScreen DNA substrate cleavage; also: nearly all actives have a fitted effect of over 40% in size
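Compounds were preincubated with Tdp1 (1 nM final) for 15 min at room temperature before substrate (15 nM final) started a 5 min reaction; beads (10 ug/ml final) were then added for 10 min before AlphaScreen detection.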
KDM4E inh – inhibitors of human JMJD2E histone demethylase; B2RXH2; JMJD2E catalytic domain, FDH-coupled NADH fluorescence (FDH is formaldehyde dehydrogenase); Potency, µM (doses to about 57.1 µM), actives largely listed as inhibitors; 1.6% of 230,000 active; active = well fitted inhibition curve with a large enough effect, not every such curve was filed as active; inconclusive = small, poorly fitted or top-dose-only effect, or another doubt; inactive = no such curve, though single readings can be large or run the other way; also: nearly all actives have a fitted effect of over 50% in size
RECQ1 inh – inhibitors of human RECQ1 DNA helicase. Potency, µM (doses to about 57.3 µM), most hits filed as inhibitors. RECQ1 DNA unwinding, red fluorescence kinetic read. 0.54% of 240,000 active. AID 2549. P46063; also: nearly all actives have a fitted effect of over 30% in size
Target sequence (P46063 whole entry, looked up): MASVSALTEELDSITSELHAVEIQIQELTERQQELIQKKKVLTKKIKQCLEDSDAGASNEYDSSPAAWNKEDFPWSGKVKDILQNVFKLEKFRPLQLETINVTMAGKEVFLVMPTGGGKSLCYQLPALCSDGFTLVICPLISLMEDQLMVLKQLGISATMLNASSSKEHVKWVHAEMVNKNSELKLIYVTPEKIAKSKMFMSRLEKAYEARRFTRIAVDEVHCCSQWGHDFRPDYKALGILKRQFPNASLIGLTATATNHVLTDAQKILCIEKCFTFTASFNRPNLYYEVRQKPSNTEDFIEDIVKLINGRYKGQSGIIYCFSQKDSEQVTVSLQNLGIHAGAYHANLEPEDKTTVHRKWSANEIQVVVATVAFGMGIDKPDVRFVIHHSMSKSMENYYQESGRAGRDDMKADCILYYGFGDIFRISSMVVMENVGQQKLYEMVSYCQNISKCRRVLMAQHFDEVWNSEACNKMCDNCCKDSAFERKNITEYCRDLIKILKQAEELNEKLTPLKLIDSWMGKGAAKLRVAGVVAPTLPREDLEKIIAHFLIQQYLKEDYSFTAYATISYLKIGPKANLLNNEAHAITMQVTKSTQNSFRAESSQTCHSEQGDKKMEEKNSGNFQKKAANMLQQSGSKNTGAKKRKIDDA
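RECQ1T1 50 nM; forked duplex (20 bp + 30-nt ss tails) 200 nM, ATP 2 mM final; pH 8.0, 2 mM MgCl2, 2.5 ug/ml poly(dI-dC); 15 min compound preincubation; discontinuous kinetic read over 2 h at RT.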
Hits are given with their value; - = inactive; ? = inconclusive; . = no result shown; [ ] = another dose, or the depositor's remark. Unless noted, calls follow the shape of the dose curve; as a rule, active = well fitted curve in the direction sought with a large enough effect; inconclusive = small, poorly fitted or top-dose-only effect, or another doubt; inactive = no such curve, though single readings can be large; an effect the other way counts as inactive or inconclusive.

SMILES | BLM helicase inh | L3MBTL1 inh | APE1 inh | TDP1 block | KDM4E inh | RECQ1 inh
Cc1ccc(-c2noc(-c3ccccc3NC(=O)C3CC(=O)N(c4ccc(C)cc4)C3)n2)cc1 (centres undefined) | - | . | . | - | . | .
O=C1c2cccc3cccc(c23)N1Cc1cccc(F)c1 | - | . | - | 79µM | . | .
O=C(O)c1cccc(-c2ccc(/C=N/Nc3nn[nH]n3)o2)c1 | - | 20µM | - | - | ? | -
O=C(CCCCCNC(=O)c1ccccc1)N/N=C/c1ccccc1O | - | - | - | - | 25.1µM | -
COc1ccc(C2Nc3ccccc3C(=O)N2CCCN(C)C)cc1COc1ccc(NC(C)=O)cc1 (centres undefined) | . | . | . | - | . | .
O=C(O)c1cc(N/N=C/c2ccc(OCc3ccccc3)cc2)ccc1Cl | - | ? | - | - | - | -
CCOc1nc(C#N)nc(N(c2ccccc2)c2ccccc2)n1 | . | . | . | - | . | .
COc1ccc(/C=N/Nc2nncn2N)cc1Br | - | ? | - | . | . | .
Cc1c(P(=S)(c2ccccc2)c2ccccc2)c2ccccc2n1C(=O)Cc1ccccc1 | . | . | . | - | . | .
NC(N)=NCCC[C@H](NC(=O)CNC(=O)c1ccccc1)C(=O)Nc1cc(C(F)(F)F)ccc1Cl | . | . | . | - | . | .
O=c1c(/C=C(\O)c2ccc(F)cc2)nc2ccccc2n1-c1ccccc1 | - | . | - | - | 28µM | -
COc1cccc(Nc2nn3c(=O)c4ccccc4nc3s2)c1 | . | - | - | - | . | .
COc1ccc(C2=Nn3c(nnc3-c3ccccc3Cl)SC2)cc1O[C@H]1CCOC1 | . | . | - | . | . | .
O=C(OCc1cc(=O)n2c(n1)sc1ccccc12)c1ccc2c(=O)n3c(nc2c1)CCC3 | - | ? | ? | 50µM | - | -
COc1ccc(/C=C2\CCCC(C(=O)C(F)(F)F)=C2O)cc1OC | - | . | - | - | 25.1µM | -
O=C(CNC(=O)c1ccccc1)N[C@@H](C(=O)Nc1cc(C(F)(F)F)ccc1Cl)c1ccccc1 | . | . | . | - | . | .
CC1(OC(=O)CCc2ccccc2)C(=O)C=C2C=C(c3ccc(C#N)cc3)OC=C2C1=O (centres undefined) | - | . | - | - | - | -
Cc1ccc(NC2=C/C(=N\S(=O)(=O)c3cccs3)c3ccccc3C2=O)c(C)c1 | - | 3.2µM | ? | - | - | -
COc1c(O)c(O)cc2c1oc1c3cc(C)ccc3oc(=O)c21 | ? | . | ? | - | 20µM | 8.9µM
COC(=O)C/C=C\[C@@H](C)[C@@H](/C=N\O[C@@H](C)c1cc(-c2c(C)cc(C)cc2C)no1)OC | -[12.4 µM] | . | -[12.4 µM] | -[21 µM] | . | -[11.5 µM]
CC[C@]12c3[nH]c4cc(CCC(=O)N(C)C)ccc4c3CCN1C(=O)[C@@H](CC(=O)NCCCOC)C[C@@H]2C(=O)N1CCN(C(=O)C2CC2)CC1 | . | - | 21µM | - | . | .
COc1ccc2cc3cc(C(=O)NCc4ccco4)oc3nc2c1 | - | . | ? | 50µM | ? | -
COc1ccc(/C=N/NC(=O)c2nn(-c3ccc(Cl)cc3)c(=O)c3c(N)scc23)cc1 | - | . | ? | - | ? | ?
Oc1ccccc1/C=N/NC(=S)NC1CC2CC1C1C=CCC21 (centres undefined) | - | - | - | - | 16µM | -
COc1cc(-c2oc3ccc(C)cc3c(=O)c2O)cc(OC)c1OC | - | . | . | - | . | .
SMILES | BLM helicase inh | L3MBTL1 inh | APE1 inh | TDP1 block | KDM4E inh | RECQ1 inh
COc1ccc(CCN(/C=C2\Sc3ccccc3C2=O)C(C)=O)cc1OC | - | - | - | - | 32µM | -
O=C1NC(=O)C2C3C=CC(C3)C12 (centres undefined) | - | . | . | - | . | .
CC1(C)CC(=O)C(C=Nc2ccc(C(=O)c3ccccc3)cc2N=CC2=C(O)CC(C)(C)CC2=O)=C(O)C1 | - | ? | - | - | 20µM | -
COc1ccc(OC)c(-c2csc(NC(=O)Cc3ccc(F)cc3)n2)c1 | - | . | - | . | . | .
CCOC(=O)CC(CC(C)=O)C(=O)OCC (centres undefined) | - | . | - | - | - | -
CCOC(=O)c1nn(-c2ccc(C)cc2)c(=O)cc1OCC(=O)Nc1ccc(OC)cc1 | . | - | - | 45µM | . | .
NC(=O)c1ccc(N=C2C(=O)Nc3ccc([N+](=O)[O-])cc32)cc1 | 32µM | ? | - | - | - | -
COc1cc(/C=N/Nc2nncn2N)ccc1OCc1c(C)no[n+]1[O-] | - | - | - | - | 0.501µM | -
O=C(O)CCCCCN1C(=O)/C(=C\c2ccc(-c3ccc(Cl)cc3)o2)SC1=S | - | . | - | 40µM | - | -
CCOc1cccc(C2C=C(c3ccc4c(c3)OCO4)NC(c3ccccc3Cl)N2)c1O (centres undefined) | . | . | . | - | . | .
COC(=O)c1cc(NC(=O)c2cccc(C(F)(F)F)c2)c(=O)oc1C/C=N/OCc1cccc(Cl)c1Cl | - | . | - | - | 20µM | -
CNc1cccc(S(=O)(=O)N2CCN(S(=O)(=O)c3ccc4c(c3)OCCO4)CC2)c1 | . | . | . | - | . | .
Cc1nc(C(=O)Nc2cc(Cl)ccc2Cl)nn1-c1cc(OC(C)C)c(Cl)cc1Cl | - | - | - | - | - | -
C=CCn1c(=O)[nH]c2nc3cc(N=CN(C)C)c(C)cc3nc2c1=O | - | . | - | . | ? | -
CC(=O)C1=C(c2ccccc2)NC(=O)NC1c1ccc2c(c1)OCO2 (centres undefined) | - | - | - | . | . | .
CCOC(=O)C[N+](C)(C)CCOC1CC2CCC1(C)C2(C)C (centres undefined) | - | - | - | - | 18µM | -
COC(=O)c1cccc(-n2c(CCC(=O)O)ccc2-c2cccs2)c1 | - | - | - | - | 25µM | -
N#Cc1c(-c2ccc(F)cc2)no[n+]1[O-] | . | . | - | . | . | .
CCn1c(C)nc2cc(C(=O)N/N=C/c3ccccc3)ccc21 | - | - | - | - | - | -
